Results taken from PubChem BioAssay (NCI).
About 83,000 compounds went through this panel and 20% of them were active in at least one assay; those are over-represented in the sample as a whole.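 Interpretation: 100, growth as untreated; towards 0, rising growth inhibition; 0, no net growth; 0 to -100, cell death. Compounds scoring below 10 were considered active.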 Values without a mark were called inactive. Active and inactive are the calls of the source.

Assays:
Assay in all cases: NCI-60 one-dose screen, 48 h (100 = growth as untreated, 0 = no growth, -100 = all killed)
Details in all cases: 10 µM unless noted
NCI-H23 lung = tested on: NCI-H23 lung
NCI-H226 lung = tested on: NCI-H226 lung
NCI-H322M lung = tested on: NCI-H322M lung
HOP-62 NSCLC = tested on: HOP-62 NSCLC
NCI-H460 lung = tested on: NCI-H460 lung
HOP-92 NSCLC = tested on: HOP-92 NSCLC
NCI-H522 lung = tested on: NCI-H522 lung
A549/ATCC NSCLC = tested on: A549/ATCC NSCLC
786-0 renal = tested on: 786-0 renal
COLO 205 colon = tested on: COLO 205 colon

Compound	growth (NCI-H23 lung)	growth (NCI-H226 lung)	growth (NCI-H322M lung)	growth (HOP-62 NSCLC)	growth (NCI-H460 lung)	growth (HOP-92 NSCLC)	growth (NCI-H522 lung)	growth (A549/ATCC NSCLC)	growth (786-0 renal)	growth (COLO 205 colon)
CC(=O)OC1Oc2ccccc2-c2oc(=O)c(-c3cc4ccc(N(C)C)cc4oc3=O)cc21 (stereo not given)	36.4%	55%	69.4%	69.4%	75.4%	-3.58% (active)	6.65% (active)	61.2%	55.2%	67.3%
CCNC(=O)Nc1nc2ccc(Oc3ccnc(C(=O)NC)c3)cc2s1	90.1%	84.5%	102%	76.1%	73.4%	70.6%	56.6%	62.4%	88.3%	56.1%
O=C(Cn1ccc2ccccc21)Nc1ccc(-c2nc3ccccc3s2)cc1	94%	102%	98.8%	103%	105%	105%	102%	98.3%	103%	101%
CO/C=C/C(=O)c1cc2cnc3c(=N)cc(NC(=O)C(C)C)c([nH]1)c23	-11.9% (active)	-40.3% (active)	-13.2% (active)	-18.7% (active)	5.42% (active)	-16% (active)	23.8%	19.3%	-44.6% (active)	-33.8% (active)
CCCS(=O)(=O)Nc1ccc(F)c(C(=O)c2c[nH]c3ncc(-c4ccc(Cl)cc4)cc23)c1F	56%	57.2%	27.8%	34.8%	17.3%	28%	28.9%	25.6%	19%	-4.91% (active)
CSC1=C(N)C(=O)c2[nH]cc(CO)c2C1=N	-29.3% (active)	-65.3% (active)	-97.2% (active)	-72.1% (active)	-59.2% (active)	-71.7% (active)	-43.4% (active)	-57.4% (active)	-70.1% (active)	-77.6% (active)
Clc1nc(Cl)c2ncn(CC#CCn3cnc4c(Cl)nc(Cl)nc43)c2n1	38.6%	5.54% (active)	46.6%	62%	12.5%	-87.6% (active)	-71.2% (active)	8.8% (active)	7.75% (active)	-26.9% (active)
CN1CCN(Cc2ccc(NC(=O)c3[nH]ncc3Nc3ncnc4sc5c(c34)CCCC5)cc2)CC1	-63.7% (active)	-51.9% (active)	-50.8% (active)	-72% (active)	-62.2% (active)	-21.1% (active)	-76.1% (active)	-58.2% (active)	-92.2% (active)	-93% (active)
CCCCCCCC(=O)SCC/C=C/[C@@H]1CC(=O)NCc2nc(co2)C2=N[C@@](C)(CS2)C(=O)N[C@@H](C(C)C)C(=O)O1	-2.47% (active)	-10.4% (active)	-18.5% (active)	-6.6% (active)	3.41% (active)	-15.5% (active)	-10.2% (active)	-2.81% (active)	10.2%	-41.3% (active)
C=CC(=O)Nc1cc2c(Nc3ccc(F)c(Cl)c3)ncnc2cc1C#CC(C)(C)N1CCN(C)CC1	-88.9% (active)	-97.4% (active)	-86% (active)	-88.3% (active)	-77% (active)	-91.3% (active)	-73.7% (active)	-82% (active)	-96.3% (active)	-71.7% (active)
C=CCn1c(=O)c2cnc(Nc3ccc(N4CCN(C)CC4)cc3)nc2n1-c1cccc(C(C)(C)O)n1	2.22% (active)	40%	14.1%	2.56% (active)	12%	49.2%	-45.8% (active)	15.9%	14%	-29.5% (active)
COc1ccc(S(=O)(=O)N(C(C)=O)c2ccccc2/C=C/c2cc[n+]([O-])cc2)cc1	32.7%	80.6%	39.2%	10.5%	3.49% (active)	56.6%	-26.4% (active)	17.5%	26.7%	-36.6% (active)
O=C(c1ccc(F)c(F)c1Nc1ccc(I)cc1F)N1CC(O)([C@@H]2CCCCN2)C1	13.9%	39.4%	13.5%	17.7%	18.8%	-47.8% (active)	18.8%	14.2%	29.1%	-63.9% (active)
